# About 960 (1.5%) of roughly 66,000 compounds showed an effect of 50% or more. The sample holds strong results, similar compounds and a random draw of the others, so the mix is not that of the screen.
# Tested on: Trypanosoma brucei
# Assay: Trypanosoma brucei 72 hour study
# Type: functional, organism-based
# Set-up: scale not given: in the data most compounds retested in dose-response had high values
structure (smiles),measurement,setting,value
CCOc1ccccc1-c1cc(N)[nH]n1.Cl,Percent Effect,"30.3 µM, […]",-3.53%
CC(C)NC(=O)C1CN(Cc2ccc(F)cc2)CC12CCOCC2.O=C(O)C(F)(F)F (stereo not drawn),Percent Effect,"30 µM, 30.03 µM",-12.09%
CCC(C)(COc1ncccc1Cl)NCC(=O)NCC(C)C (stereo not drawn),Percent Effect,"30 µM, 30.03 µM",-31.89%
CCC1=N[C@@]2(CC[C@@H]3CN(CC4CC4)C[C@@H]32)C(=O)N1CC1CC1.O=C(O)C(F)(F)F,Percent Effect,"30 µM, 30.03 µM",-23.62%
COc1ccnc(N2CCCN(C(=O)Cc3ccc(C)s3)CC2)n1,Percent Effect,10 µM,-47.83%
Cc1cccc(CNC2CC3(CCN(CCO)CC3)c3ccccc32)n1.O=C(O)C(F)(F)F.O=C(O)C(F)(F)F (stereo not drawn),Percent Effect,"30.3 µM, […]",13.54%
Cn1ncc2c1C(COCC1CC1)CN(C(=O)c1cscn1)C2.O=C(O)C(F)(F)F (stereo not drawn),Percent Effect,"30 µM, 30.03 µM",21.88%
Cn1cc(CN2CCn3cc(CNC(=O)c4cccn4C)nc3C2)cn1.O=C(O)C(F)(F)F,Percent Effect,"30 µM, 30.03 µM",21.81%
N#Cc1cccnc1N1CCC(C2CCCCCN2C(=O)C2CC2)CC1 (stereo not drawn),Percent Effect,"30.3 µM, […]",53.48%
CC(=O)N1CCCCCC1C1CCN(c2ncccc2C#N)CC1 (stereo not drawn),Percent Effect,"30.3 µM, […]",13.42%
N#Cc1cccnc1N1CCC(C2CCCCCN2C(N)=O)CC1 (stereo not drawn),Percent Effect,"30.3 µM, […]",5.33%
Cn1cnnc1-c1ccnc(NCc2ccccc2)c1,Percent Effect,"30.3 µM, […]",5.527%
Cn1nccc1CN1CCOC(c2ccc(-c3cncnc3)cn2)C1 (stereo not drawn),Percent Effect,"30.3 µM, […]",1.674%
Br.Cn1nccc1CN1CCOC(c2cccc(-c3cncnc3)n2)C1 (stereo not drawn),Percent Effect,"30.3 µM, […]",-1.234%
Cn1nccc1CN1CCOC(c2cccc(Nc3ccccn3)n2)C1 (stereo not drawn),Percent Effect,"30.3 µM, […]",100.5%
NC(=O)c1cc(NC(=O)N2CCCCCC2)ccc1F,Percent Effect,"30 µM, 30.03 µM",-43.72%
O=C(Nc1ccc(F)c(Br)c1)N1CCCC1,Percent Effect,"30 µM, 30.03 µM",97.43%
NC(=O)c1cc(NC(=O)N2CCOCC2)ccc1F,Percent Effect,"30 µM, 30.03 µM",-9.926%
CC(C)CN1CCC2(C=C(C(=O)N(C)C)c3ccccc32)CC1.O=C(O)C(F)(F)F,Percent Effect,"30.3 µM, […]",-83.33%
Cc1ccc(CN2CCn3cc(CNC(=O)c4cnn(C)c4)nc3C2)s1.O=C(O)C(F)(F)F,Percent Effect,"30 µM, 30.03 µM",-34.09%
CC(C)C(=O)N1CCC2(CC1)COCCN2Cc1ccc(F)cc1.O=C(O)C(F)(F)F,Percent Effect,"30 µM, 30.03 µM",21.09%
Cc1cc2c(=O)n3c(nc2s1)CCN(Cc1cncn1C)CC3.Cl,Percent Effect,"30.3 µM, […]",6.762%
CCOc1ccc(C#N)cc1NCC(=O)OC,Percent Effect,"30.3 µM, […]",-4.293%
same,Percent Effect,"10 mM, 10 mM as filed; unlikely as a test dose",-28.98%
CCCNC(=O)CNc1cc(C#N)ccc1OCC,Percent Effect,"30 µM, 30.03 µM",58.39%
CCNC(=O)NC(=O)CNc1cc(C#N)ccc1OCC,Percent Effect,"30.3 µM, […]",-6.445%
same,Percent Effect,"10 mM, 10 mM as filed; unlikely as a test dose",-44.56%
CCN(CC)C(=O)Cc1csc(C(C)C)n1,Percent Effect,"30 µM, 30.03 µM",-85.89%
CC(C)c1nc(CN(C)C(=O)C(O)c2ccc(Cl)cc2)cs1 (stereo not drawn),Percent Effect,"30 µM, 30.03 µM",3.875%
CNC(=O)CN(C)C(=O)Cc1csc(C(C)C)n1,Percent Effect,"30 µM, 30.03 µM",70.2%
CC(C)c1nc(CN(C)C(=O)[C@H](N)Cc2ccc(Cl)cc2)cs1,Percent Effect,"30 µM, 30.03 µM",-3.528%
CC(C)c1nc(CN(C)C(=O)c2ccc3c(c2)OCC(=O)N3)cs1,Percent Effect,"30 µM, 30.03 µM",17.57%
CC(C)c1nc(CN(C)C(=O)c2ccc3c(c2)OCO3)cs1,Percent Effect,"30 µM, 30.03 µM",56.82%
CCN(CC(=O)NC)C(=O)Cc1csc(C(C)C)n1,Percent Effect,"30 µM, 30.03 µM",-25.08%
CC(C)C[C@@H](N)C(=O)N(C)Cc1csc(C(C)C)n1,Percent Effect,"30 µM, 30.03 µM",100.6%
CC(C)c1nc(CN(C)C(=O)CCc2ccc3c(c2)OCO3)cs1,Percent Effect,"30 µM, 30.03 µM",12.36%
Cc1cccc(CN2C(=O)CO[C@@H]3CN(C4CCOCC4)C[C@H]32)c1.O=C(O)C(F)(F)F,Percent Effect,"30 µM, 30.03 µM",-46.8%
O=C(O)C(F)(F)F.O=C(c1ccco1)N1C[C@H]2CCCN(CC3CC3)[C@H]2C1,Percent Effect,"30 µM, 30.03 µM",-18.48%
CCN(C)c1ncnc2c1CCN(Cc1ccc(F)cc1)CC2.O=C(O)C(F)(F)F.O=C(O)C(F)(F)F,Percent Effect,"30 µM, 30.03 µM",0%
CC(=O)N1CCOCC2(CN(Cc3ccc(C)o3)CCO2)C1.O=C(O)C(F)(F)F (stereo not drawn),Percent Effect,"30 µM, 30.03 µM",0.2271%
COCCC1(CO)CCCN(CCCc2ccccc2)C1 (stereo not drawn),Percent Effect,"30 µM, 30.03 µM",-35.64%
COCCCC1(CO)CCCN(CCc2ccccc2)C1 (stereo not drawn),Percent Effect,"30 µM, 30.03 µM",60.85%
COCCCC1(CO)CCCN(CCc2ccccn2)C1 (stereo not drawn),Percent Effect,"30 µM, 30.03 µM",-19.7%
COCCn1c(=O)n(C)c(=O)c2ccc(C3CCC(CN)CC3)nc21.Cl (stereo not drawn),Percent Effect,"30.3 µM, […]",8.357%
COc1cccc(CNC(Cc2cccs2)c2nc(C)c(C)s2)c1OC.Cl (stereo not drawn),Percent Effect,"30.3 µM, […]",-32.09%
CCc1ccc2nc(C)cc(C(=O)NC[C@@H]3CCNC[C@H]3O)c2c1,Percent Effect,"30 µM, 30.03 µM",-34.49%
CCc1ccc2nc(C)cc(C(=O)N[C@@H]3CCCNC3)c2c1,Percent Effect,"30 µM, 30.03 µM",86.43%
CCc1ccc2nc(C)cc(C(=O)N[C@@H]3CNC[C@H]3O)c2c1,Percent Effect,"30 µM, 30.03 µM",-69.69%
CCS(=O)(=O)N1CCCC2(COCCN(c3ccccn3)C2)C1.O=C(O)C(F)(F)F (stereo not drawn),Percent Effect,"30 µM, 30.03 µM",-23.72%
Cc1nn(C)c(Cl)c1CNCc1cccnc1N1CCOCC1.Cl,Percent Effect,"30 µM, 30.03 µM",16.35%
COC(=O)Cn1c(C)cc(=O)c2cc(F)ccc21,Percent Effect,"30.3 µM, […]",-56.52%
CC1(c2ccccc2)CCCN(Cc2cncn2C2CCCC2)C1 (stereo not drawn),Percent Effect,"30 µM, 30.03 µM",102.5%
COCCn1cncc1CN1CCCC(C)(c2ccccc2)C1 (stereo not drawn),Percent Effect,"30 µM, 30.03 µM",-43.69%
CC1(c2ccccc2)CCCN(Cc2cncn2C2CC2)C1 (stereo not drawn),Percent Effect,"30 µM, 30.03 µM",-39.24%
Cn1ccc(C(=O)N2CCCCC2c2cc(CCO)[nH]n2)n1 (stereo not drawn),Percent Effect,"30.3 µM, […]",-16.55%
O=C(Cc1cccs1)N1C[C@H]2CN(CC3CCCO3)CC[C@H]2C1.O=C(O)C(F)(F)F (stereo partly drawn),Percent Effect,"30 µM, 30.03 µM",-6.249%
COC(=O)c1cc(C(=O)N2CCOC(C)(C)C2)n(-c2ccccc2)n1,Percent Effect,"30.3 µM, […]",6.059%
Cc1nc(C)n(CC2CCCN2CC(=O)NCCc2ccsc2)n1 (stereo not drawn),Percent Effect,"30 µM, 30.03 µM",-16.47%
CN1CCN(c2ccc(S(N)(=O)=O)cc2C#N)Cc2ccccc21,Percent Effect,"30.3 µM, […]",-63.54%
CC(=O)N1CCC(n2ccc(-c3cnc(N4CCOCC4)nc3)n2)CC1,Percent Effect,"30.3 µM, […]",26%
CC[C@H](C)Nc1ncc(-c2ccn(C3CCN(C(C)=O)CC3)n2)cn1,Percent Effect,"30.3 µM, […]",-5.339%
CC(=O)N1CCC(n2ccc(-c3cnc(NCC(C)C)nc3)n2)CC1,Percent Effect,"30.3 µM, […]",77.59%
CC(C)n1c(=O)nc2n1C(=O)N(c1ccc(Br)cc1)C2,Percent Effect,"30 µM, 30.03 µM",-31.4%
N#Cc1cccc(CN2C[C@H](NC(=O)C3CC3)[C@H]3OCCC[C@H]32)c1.O=C(O)C(F)(F)F,Percent Effect,"30.3 µM, […]",-35.12%
CC(=O)N1CCCC2(CCC(=O)N2Cc2cccnc2)C1.O=C(O)C(F)(F)F (stereo not drawn),Percent Effect,"30.3 µM, […]",1.324%
COCCCN1Cc2cccc(NC(=O)c3ccccc3Cl)c2C1,Percent Effect,"30 µM, 30.03 µM",7.9%
COCCCN1Cc2cccc(NC(=O)c3cc(F)ccc3F)c2C1,Percent Effect,"30 µM, 30.03 µM",52.37%
COCCCN1Cc2cccc(NC(=O)c3cc(F)cc(F)c3)c2C1,Percent Effect,"30 µM, 30.03 µM",34.67%
CN1CCN(C2COC3(CCN(Cc4cccs4)CC3)C2)CC1.O=C(O)C(F)(F)F.O=C(O)C(F)(F)F (stereo not drawn),Percent Effect,"30.3 µM, […]",-470.3%
Cc1nc[nH]c1CN1C[C@@H]2CC[C@H](C1)N(C(=O)CCc1cccnc1)C2,Percent Effect,"30 µM, 30.03 µM",-21.46%
Cc1nc(CN2CC3(CCN(c4cnccn4)C3)CC2=O)cs1.O=C(O)C(F)(F)F (stereo not drawn),Percent Effect,"30 µM, 30.03 µM",-45.32%
CCN(CC)C(=O)CCCNC(=O)c1csc(NC2CC2)n1,Percent Effect,"30 µM, 30.03 µM",-27.48%
CC(=O)Nc1nc(C(=O)N2CCCC(c3cc(C)[nH]n3)C2)cs1 (stereo not drawn),Percent Effect,"30 µM, 30.03 µM",16.48%
Cc1[nH]/c(=N\C(=O)c2csc(NC3CC3)n2)sc1C,Percent Effect,"30 µM, 30.03 µM",66.57%
Cc1[nH]/c(=N\C(=O)c2csc(NC3CCCC3)n2)sc1C,Percent Effect,"30 µM, 30.03 µM",95.68%
CC(C)(C)[S+]([O-])CCNC(=O)c1csc(NC2CC2)n1 (stereo not drawn),Percent Effect,"30 µM, 30.03 µM",-59.41%
Cc1cnc(NC(=O)c2csc(NC3CCCC3)n2)s1,Percent Effect,"30 µM, 30.03 µM",-9.891%
O=C(O)C(F)(F)F.c1csc(CN2CCC3(CCOCC3COCC3CC3)CC2)n1 (stereo not drawn),Percent Effect,"30.3 µM, […]",-46.34%
C=C(C)CN1CCC(NC(=O)Nc2ccc(F)c(C(=O)NC)c2)CC1,Percent Effect,"30.3 µM, […]",-0.7134%
CC[C@@H]1N(Cc2ccc(F)cc2)CCC[C@]12CCC(=O)N2C.O=C(O)C(F)(F)F,Percent Effect,"30.3 µM, […]",-14.8%
O=C(O)C(F)(F)F.O=C(c1ccco1)N1CCC2(CCCN(c3ncccn3)C2)C1 (stereo not drawn),Percent Effect,"30.3 µM, […]",-37.47%
CC(=O)Nc1nc2c(s1)C1(CCN(C)CC1)Nc1ccccc1S2,Percent Effect,"30.3 µM, […]",83.23%
CC(=O)Nc1nc2c(s1)C1(CCCC1)Nc1ccccc1S2,Percent Effect,"30.3 µM, […]",-6.174%
CC(=O)Nc1nc2c(s1)C(C)(C)Nc1ccccc1S2,Percent Effect,"30.3 µM, […]",-17.63%
O=c1c(CN2CCOCC2)coc(O)c1CN1CCOCC1,Percent Effect,"30 µM, 30.03 µM",-17.25%
CN1CCN(c2ncc3c(=O)n(-c4cccc(F)c4)c(=O)[nH]c3n2)CC1,Percent Effect,"30 µM, 30.03 µM",11.72%
Cl.NC(CC1CCCC1)c1ccccc1 (stereo not drawn),Percent Effect,"30 µM, 30.03 µM",-30.59%
NC(CC1CCCC1)c1ccc(Oc2ccccc2)cc1 (stereo not drawn),Percent Effect,"30 µM, 30.03 µM",101.8%
OC(CN1CCN(CC2CCCCC2)CC1)c1ccccc1 (stereo not drawn),Percent Effect,"30 µM, 30.03 µM",-15.73%
COc1ccc(CN(Cc2cnc(N)nc2)CC2CCCO2)c(OC)c1.O=C(O)CC(O)(CC(=O)O)C(=O)O (stereo not drawn),Percent Effect,"30.3 µM, […]",5.653%
Cc1cc(NC2CCc3nc(C)nn3C2)n2ncnc2n1 (stereo not drawn),Percent Effect,"30 µM, 30.03 µM",-21.45%
CCCc1cc(NC2CCc3nc(C)nn3C2)n2ncnc2n1 (stereo not drawn),Percent Effect,"30 µM, 30.03 µM",-21.48%
CCCc1cc(NC2CCc3nc(CC)nn3C2)n2ncnc2n1 (stereo not drawn),Percent Effect,"30 µM, 30.03 µM",-33.56%
Cc1nc2n(n1)CC(Nc1cc(C(F)(F)F)nc3ncnn13)CC2 (stereo not drawn),Percent Effect,"30 µM, 30.03 µM",53.11%
CCCc1cc(NC2CCc3ncnn3C2)n2ncnc2n1 (stereo not drawn),Percent Effect,"30 µM, 30.03 µM",104.4%
CCc1nc2n(n1)CC(Nc1cc(C)nc3ncnn13)CC2 (stereo not drawn),Percent Effect,"30 µM, 30.03 µM",-89.04%
O=C(NC1CC1)[C@H]1C[C@H]2OCC[C@H]2N(Cc2ccc3ccccc3n2)C1.O=C(O)C(F)(F)F.O=C(O)C(F)(F)F,Percent Effect,"30.3 µM, […]",-259.7%
COC(=O)CCN(C)Cc1cc(Br)cs1,Percent Effect,"30 µM, 30.03 µM",-12.73%

# From ChEMBL document CHEMBL3988442, “University of Dundee, Small-Polar-MMV Screening Library” (2021)
